# Assay outcomes: PubChem, National Center for Advancing Translational Sciences (NCATS)
# Shown are actives, neighbours in structure and some others; about 19% of the full set was active somewhere.
# HT1080 IDH1KD tx: qHTS for induction of synthetic lethality in tumor cells producing 2HG: qHTS for the HT-1080-IDH1KD cell line; HT-1080 IDH1 knockdown viability, ATP luminescence, 48 h; Potency, µM (titrated, usually from 46.1 µM), usual class: cytotoxic; 360,000 compounds, 2% hits
#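 After a 2 h attachment period, IDH1KD HT-1080 cells took pin-transferred compound for 48 h at 37 °C; ATP-based luminescence after 10 min room-temperature reagent incubation reported viability.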
# TDP1 cell noCPT: qHTS for Inhibitors of human tyrosyl-DNA phosphodiesterase 1 (TDP1): qHTS in cells in absence of CPT; DT40 Tdp1-/- hTDP1 cells, no CPT, ATP luminescence, 48 h; Potency, µM (series often up to 46.2 µM), hits mostly inhibitors; 420,000 compounds, 15% hits; also: nearly all actives have a fitted effect of over 55% in size
#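 Chicken DT40 Tdp1-/- cells complemented with human TDP1, screened without camptothecin (DMSO vehicle only), 400 cells/well. Compounds pin-transferred, cells incubated at 37 °C for at least 48 hr. Growth read as ATP-dependent luminescence (CellTiter-Glo, 30 min at RT).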
# TDP1 cell CPT: qHTS for Inhibitors of human tyrosyl-DNA phosphodiesterase 1 (TDP1): qHTS in cells in presence of CPT. chicken DT40 Tdp1-/-;hTDP1 cells + 20 nM CPT, ATP luminescence, 48 h. Potency, µM (titrated, usually from 46.2 µM), hits mostly inhibitors. 420,000 compounds, 12% hits; also: nearly all actives have a fitted effect of over 55% in size
#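 Cell growth measured by CellTiter-Glo luminescence after a minimum 48 h, 37 C compound exposure with 20 nM CPT in Tdp1-knockout DT40 cells stably expressing hTDP1, seeded 400/well; qHTS titration format.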
# IL1B secr inh: qHTS for Inhibitors of Inflammasome Signaling: IL-1-beta AlphaLISA Primary Screen; activity change, % at 57.5 µM; 360,000 compounds, 4.7% hits; THP-1 LPS/ATP IL-1B secretion, AlphaLISA, 16 h; stronger effect = lower value; in the data active = activity change below about -50%; inconclusive = mostly about -30% to -49%
#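 THP-1 cells pretreated 1 hr with compounds (up to 57.5 uM final), then stimulated with LPS (250 ng/mL final) plus ATP (1.25 mM final); secreted IL-1B measured by AlphaLISA after 16 hr, decreased signal indicating inhibition.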
# HT1080-NT tox: qHTS for induction of synthetic lethality in tumor cells producing 2HG: qHTS for the HT-1080-NT fibrosarcoma cell line; HT-1080-NT fibrosarcoma viability, CellTiter-Glo ATP luminescence, 48 h; 360,000 compounds, 1.6% hits; Potency, µM (highest dose often 46.1 µM), usual class: cytotoxic;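 also: NT is the 2HG producing partner of a matched IDH1 knockdown line; nearly all actives have a fitted effect of over 55% in size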
#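 Compounds were tested in concentration-response format on HT-1080-NT cells for 48 hours at 37 degrees C. Cell viability came from CellTiter-Glo luminescence; curves were classified by r2, response magnitude and activity.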
# Numbers stand for hits; i = inactive; ? = inconclusive; nt = not tested or not shown. Unless noted, calls follow the shape of the dose curve; as a rule, active = well fitted curve in the direction sought with a large enough effect; inconclusive = small, poorly fitted or top-dose-only effect, or another doubt; inactive = no such curve, though single readings can be large; an effect the other way counts as inactive or inconclusive.
SMILES,HT1080 IDH1KD tx,TDP1 cell noCPT,TDP1 cell CPT,IL1B secr inh,HT1080-NT tox
COc1cc(C(=O)Oc2cccc(C=O)c2)cc(OC)c1OC,?,?,26µM,i,?
CCN(CC)C(=O)c1sc2c(c1C)c(=O)n(-c1ccc(C)c(C)c1)c(=O)n2Cc1cc(=O)n2ccccc2n1,nt,i,i,nt,nt
COc1ccc(-c2cc(C3CC3)nc(SCC(=O)c3cccs3)c2C#N)cc1,i,12µM,?,i,i
COc1ccc(-n2c(C)cc(C(=O)COC(=O)c3ccc(O)cc3O)c2C)cc1,?,5.2µM,8.2µM,i,?
Cc1nc(-c2ccc(S(=O)(=O)Nc3cc(Cl)ccc3C)cc2)co1,nt,?,i,nt,nt
CC1CCN(C(=O)C2CCCN2S(=O)(=O)c2ccc(Cl)cc2)CC1 (stereo not drawn),i,i,i,i,i
CCOc1nc(Nc2ccc(F)cc2)nc(N2CCN(c3ccc(OC)cc3)CC2)n1,i,15µM,?,i,i
Cc1cc(C)c(NS(=O)(=O)c2ccc(NC(=O)CCC(=O)O)cc2)c(C)c1,?,i,i,i,i
CC(C)CN1CCC2(CC1)CCN(S(=O)(=O)c1ccccc1)CC2,nt,23µM,?,nt,nt
O=C(CSc1nn(-c2ccc(F)cc2)c(=S)s1)N1CCN(C(=O)c2ccco2)CC1,i,i,i,-79.1,i
CC(OC(=O)CCN=C1NS(=O)(=O)c2ccccc21)C(=O)Nc1ccc(F)c(F)c1F (stereo not drawn),i,i,i,i,i
Cn1c(=O)c2c(nc(SCCN3CCOCC3)n2Cc2cccc3ccccc23)n(C)c1=O,?,5.17µM,8.2µM,i,i
COc1ccc(C(N)c2csc(Nc3cc(Oc4ccccc4)ncn3)n2)cc1 (stereo not drawn),?,23.1µM,23.1µM,-84.9,?
O=C(c1ccc(Br)o1)N1CCN(c2ccc3nnc(-c4ccccc4)n3n2)CC1,i,14.6µM,16.4µM,i,i
Cc1ccc(-c2nnc3c4ccccc4c(C)nn23)cc1NC(=O)c1ccccc1Cl,nt,i,i,nt,nt
O=S(=O)(Nc1ncn[nH]1)c1ccc(Cl)cc1,i,i,i,i,i
CCCOc1ccc(-c2nonc2NC(=O)c2oc3ccc(C)cc3c2C)cc1OCCC,nt,?,9.2µM,nt,nt
CN(CC(=O)Nc1ccc(Cl)c(Cl)c1)C(=O)C12CC3CC(CC(C3)C1)C2,i,?,?,-54.1,i
CC(C)(C)c1nc2ccccc2c2nnc(SCC(=O)Nc3nccs3)n12,?,4.6µM,3.3µM,i,?
CN(C(=O)c1ccco1)c1nc(-c2ccc(F)cc2)cs1,i,i,i,i,i
O=C(OCc1cn([C@H]2C[C@H](c3ccc(Cl)cc3)N(C(=O)C3CCCCC3)C[C@@H]2O)nn1)c1ccccc1,i,i,i,?,i
CCc1sc(C(=O)Nc2ncccc2C)cc1C,i,i,i,i,i
CC1NC(=O)NC1CCCCCC(=O)Nc1ccc(F)c(Cl)c1 (stereo not drawn),i,i,i,-116,i
Cc1nc2nncn2c(Nc2ccccc2)c1C,nt,18.4µM,20.6µM,nt,nt
COc1cccc(Oc2cc(Cl)nc(N)n2)c1,i,i,i,i,i
SMILES,HT1080 IDH1KD tx,TDP1 cell noCPT,TDP1 cell CPT,IL1B secr inh,HT1080-NT tox
CCN(CC)S(=O)(=O)c1cc(C(=O)Nc2ccccc2[N+](=O)[O-])ccc1Cl,?,16.4µM,?,-88.9,i
Cc1ccc(S(=O)(=O)N2[C@@H](c3cccc(Cl)c3)C(C(=O)OC(C)(C)C)=CC[C@H]2c2ccc(C(C)C)cc2)cc1,i,14.6µM,?,i,i
COc1ccc(CC(=O)Nc2ccc(-c3noc(-c4ccc(Cl)cc4)n3)cc2)cc1,i,?,5.2µM,i,i
Cn1ccsc1=NC(=O)c1cc(S(=O)(=O)N2CCOCC2)ccc1F,i,i,i,i,i
CC(Sc1nc2ccccc2c(=O)n1C)C(=O)N(C)C1CCCCC1 (stereo not drawn),?,7.3µM,10µM,i,i
Cc1ccc(C(=O)Nc2sc3c(c2C(=O)O)CCCCC3)o1,18.4µM,14.6µM,?,i,20.6µM
O=C(Nc1ccc(F)cc1)C1CCCN(S(=O)(=O)c2cccc3cccnc23)C1 (stereo not drawn),i,?,?,i,i
Cc1ccccc1C(=O)NNC(=S)NC(=O)c1ccc(Cl)cc1Cl,i,?,?,i,?
Cc1ccc(N2CCC(N3CCN(C4CCCCC4)C(CCO)C3)CC2)cc1 (stereo not drawn),i,i,i,i,i
Cc1cc(Nc2c(C)n(C)n(-c3ccccc3)c2=O)c2ccccc2n1,i,i,i,i,i
Cc1ccccc1NC(=O)Cc1nc(CSc2nnc(-c3ccc4c(c3)OCO4)o2)cs1,i,?,i,i,i
O=[N+]([O-])c1c(Nc2ccccc2O)cc(N2CCOCC2)c2nonc12,?,14.6µM,16.4µM,i,i
O/N=C1\CC/C(=N\O)c2nn(-c3ccccc3Cl)nc21,i,?,?,i,i
O=C1c2cccc3cccc(c23)C(=O)N1CC1CCN(CC(O)COc2ccc3ccccc3c2)CC1 (stereo not drawn),15µM,12µM,15µM,-95,18µM
COc1cccc(S(=O)(=O)N(C)C[C@@H]2OCc3cn(nn3)CCCC(=O)N([C@@H](C)CO)C[C@H]2C)c1,i,i,i,i,i
CC(C)OCCCNC(=O)CN1C(=O)COc2ccc(S(=O)(=O)N3CCOCC3)cc21,nt,i,i,nt,nt
CCn1cc(S(=O)(=O)NCCc2ccc(OC)c(OC)c2)cn1,i,i,i,i,i
COc1cccc(Cn2c(=O)c(CCc3ccccc3)nc3cnc(OC)nc32)c1,nt,23µM,?,nt,nt
CCCCC(=O)OC1=C(C(=O)c2ccccc2)N(C)S(=O)(=O)c2ccccc21,nt,23µM,?,nt,nt
COc1ccc(C(=O)O/N=C(\N)c2ccc(OC)c(OC)c2)c(OC)c1,i,?,?,-54,i
COCC1CCN(C(=O)C2CCN(c3nc(-c4ccccc4)nc4c3CCC4)CC2)C1 (stereo not drawn),i,?,?,?,i
C=CCN(CC=C)C(=O)C(=O)c1ccn(-c2c(C)csc2C(=O)OC)c1,i,?,i,i,i
CC(C)(C)OC(=O)NCCCCCO,i,i,i,i,i
COc1ccccc1-n1nnnc1SCC(=O)NC1CCCCC1,i,i,i,i,i
C[C@H]1O[C@@H](O[C@H]2[C@@H](O)C[C@H](O[C@H]3[C@@H](O)C[C@H](O[C@H]4CC[C@@]5(C)[C@H](CC[C@@H]6[C@@H]5C[C@@H](O)[C@]5(C)[C@@H](C7=CC(=O)OC7)CC[C@]65O)C4)O[C@@H]3C)O[C@@H]2C)C[C@H](O)[C@@H]1O,0.0366µM,0.596µM,0.841µM,-62.7,0.231µM
CCc1c(-c2n[nH]c(=S)n2Cc2ccccc2)csc1C,i,4.6µM,5.8µM,i,i
CCc1nn(CC(=O)NCc2cccnc2)c(=O)c2cc3occc3n12,i,i,i,i,i
CCOC(=O)C1(CCOc2ccccc2)CCN(Cc2ccc(OC)c(COC)c2)CC1,13µM,18µM,18µM,-52,?
